Experimental data reported in PubChem BioAssay (EPA / NIEHS).
The source made the active and inactive calls. How the source made its calls: active means hit-call score of the fitted dose curve at least 0.9, where 1 is the maximum; inactive means score below 0.9.

Assays:
Conditions in all cases: mRNA level, 48 h; actives raise or lower the signal
[1] = read-out: Lipoprotein lipase (LPL), LPL (gene 4023); test: LTEA_HepaRG_LPL: Life Technologies and Expression Analysis (LTEA) Assay for Lipoprotein lipase (LPL) using HepaRG (AID 2283515)
In short: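 Concentration-response testing used half-log steps from 100 uM in 0.5% DMSO on human HepaRG cells, 48 h, duplicate wells. Phenobarbital 1 mM served as induction control; LPL mRNA was normalized to ACTB, GAPDH, POLR2A.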

[2] = read-out: MicroRNA 122 (MIR122), gene 406906; test: LTEA_HepaRG_MIR122: Life Technologies and Expression Analysis (LTEA) Assay for MicroRNA 122 (MIR122) using HepaRG (AID 2283516); further: the transcript read is the microRNA miR-122
In short: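 Expression measured by microfluidic qRT-PCR with three housekeeping genes for normalisation, after 48 h treatment of HepaRG cultures. Eight concentrations (top 100 uM, half-log steps, 0.5% DMSO vehicle) in duplicate; gain or loss fitted relative to vehicle.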

[3] = read-out: matrix metalloproteinase-10 (MMP10), MMP10 (gene 4319); test: LTEA_HepaRG_MMP10: Life Technologies and Expression Analysis (LTEA) Assay for matrix metalloproteinase-10 (MMP10) using HepaRG (AID 2283517)
In short: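 In differentiated HepaRG cultures kept in 0.5% DMSO, test chemicals act for 48 h over an eight-point range with a top dose of 100 uM. Expression is then quantified by TaqMan RT-PCR against ACTB, GAPDH and POLR2A.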

MYC, MYC (gene 4609) = test: LTEA_HepaRG_MYC: Life Technologies and Expression Analysis (LTEA) Assay for MYC using HepaRG (AID 2283518)
In short: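 Expression changes were scored by TaqMan qRT-PCR with ACTB, GAPDH and POLR2A normalization. Cultures in serum-free induction medium received duplicate 8-point concentration series, highest 100 uM, for 48 h; DMSO (0.5%) served as baseline.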

[4] = read-out: matrix metalloproteinase-3 (MMP3), MMP3 (gene 4314); test: LTEA_HepaRG_MMP3: Life Technologies and Expression Analysis (LTEA) Assay for matrix metalloproteinase-3 (MMP3) using HepaRG (AID 2283519)
In short: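 Human liver HepaRG cultures received chemicals (top concentration 100 uM, 0.5% DMSO) for 48 h in duplicate. MMP3 mRNA induction or loss was then assessed via TaqMan qRT-PCR with housekeeping-gene normalisation.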

[5] = read-out: Paternally Expressed 10 (PEG10), PEG10 (gene 23089); test: LTEA_HepaRG_PEG10: Life Technologies and Expression Analysis (LTEA) Assay for Paternally Expressed 10 (PEG10) using HepaRG (AID 2283520)
In short: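 PEG10 transcript measured by Fluidigm qRT-PCR, normalized to three housekeeping genes, in HepaRG cells treated 48 h (highest 100 uM, half-log steps, 0.5% DMSO vehicle). Cells plated 48 h before switching to serum-free induction medium.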

[6] = read-out: Protein phosphatase 2A (PPP2R4), PTPA (gene 5524); test: LTEA_HepaRG_PPP2R4: Life Technologies and Expression Analysis (LTEA) Assay for Protein phosphatase 2A (PPP2R4) using HepaRG (AID 2283522)
In short: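 Expression was quantified by Fluidigm qRT-PCR normalised to three housekeeping genes after 48 h treatment. Human HepaRG cells received an 8-point series from 100 µM downward by half-logs, in duplicate with 0.5% DMSO vehicle and 1 mM phenobarbital as induction control.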

[7] = read-out: Phosphatase and tensin (PTEN), PTEN (gene 5728); test: LTEA_HepaRG_PTEN: Life Technologies and Expression Analysis (LTEA) Assay for Phosphatase and tensin (PTEN) using HepaRG (AID 2283523)
In short: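 Expression of PTEN is quantified in the human liver line HepaRG following two days of dosing (top concentration 100 uM, half-log dilutions, 0.5% DMSO). Values derive from bidirectional curve fitting relative to DMSO controls.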

[8] = read-out: solute carrier (SLC22A1), SLC22A1 (gene 6580); test: LTEA_HepaRG_SLC22A1: Life Technologies and Expression Analysis (LTEA) Assay for solute carrier (SLC22A1) using HepaRG (AID 2283524);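 on AC50: differentiated human HepaRG liver cells in serum-free induction medium; TaqMan qRT-PCR normalized to ACTB GAPDH and POLR2A housekeeping genes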
In short: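 Transcript induction or suppression of SLC22A1 in human HepaRG cultures is scored after 48 h chemical treatment, with DMSO (0.5%) as baseline for bidirectional fitting. Concentrations span eight half-log points topping at 100 uM.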

[9] = read-out: Pyruvate Dehydrogenase Kinase 4 (PDK4), PDK4 (gene 5166); test: LTEA_HepaRG_PDK4: Life Technologies and Expression Analysis (LTEA) Assay for Pyruvate Dehydrogenase Kinase 4 (PDK4) using HepaRG (AID 2283525)
In short: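 Eight-point, half-log concentration series (max 100 uM, 0.5% DMSO) applied to differentiated HepaRG cells for 48 h in duplicate. Endpoint: PDK4 mRNA induction or repression by qRT-PCR against DMSO baseline.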

[10] = read-out: NAD(P)H dehydrogenase [quinone] 1 (NQO1), NQO1 (gene 1728); test: LTEA_HepaRG_NQO1: Life Technologies and Expression Analysis (LTEA) Assay for NAD(P)H dehydrogenase [quinone] 1 (NQO1) using HepaRG (AID 2283526)
In short: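 NQO1 transcript induction or loss measured by TaqMan qRT-PCR, referenced to three housekeeping genes and fitted bidirectionally against 0.5% DMSO. HepaRG cultures exposed 48 h, duplicate, eight-point half-log series, top 100 uM.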

[11] = read-out: Nuclear factor erythroid 2-related factor 2 (Homo sapiens) (UniProt Q16236); test: LTEA_HepaRG_NFE2L2: Life Technologies and Expression Analysis (LTEA) Assay for Nuclear factor erythroid 2-related factor 2 (NFE2L2) Transcription Factor using HepaRG (AID 2283527)
In short: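 Human liver HepaRG line treated in duplicate for 48 h with an eight-point series topping at 100 uM. Gene expression of NFE2L2 by qRT-PCR, bidirectionally fitted against the vehicle control.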

[12] = read-out: succinate dehydrogenase complex iron sulfur subunit B (SDHB), SDHB (gene 6390); test: LTEA_HepaRG_SDHB: Life Technologies and Expression Analysis (LTEA) Assay for succinate dehydrogenase complex iron sulfur subunit B (SDHB) using HepaRG (AID 2283528)
In short: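 Readout is SDHB transcript level by qRT-PCR, normalised to three housekeeping genes and fitted bidirectionally against 0.5% DMSO vehicle. Human HepaRG cells were treated for 48 h at up to 100 uM.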

[13] = read-out: Signal transducer and activator of transcription 3 (Homo sapiens) (UniProt P40763); test: LTEA_HepaRG_STAT3: Life Technologies and Expression Analysis (LTEA) Assay for Signal transducer and activator of transcription (STAT3) using HepaRG (AID 2283529)
In short: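 In this transcriptional endpoint, HepaRG cultures receive test chemicals at up to 100 uM for 48 h, tested in duplicate. STAT3 mRNA is normalized to ACTB, GAPDH and POLR2A.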

[14] = read-out: solute carrier (SLCO1B1), SLCO1B1 (gene 10599); test: LTEA_HepaRG_SLCO1B1: Life Technologies and Expression Analysis (LTEA) Assay for solute carrier (SLCO1B1) using HepaRG (AID 2283530)
In short: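 Human HepaRG cultures treated for 48 h with an eight-concentration half-log series topping at 100 uM; SLCO1B1 measured by qRT-PCR and fitted bidirectionally relative to DMSO.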

[15] = read-out: sulfotransferase 2A1 (SULT2A1), SULT2A1 (gene 6822); test: LTEA_HepaRG_SULT2A1: Life Technologies and Expression Analysis (LTEA) Assay for sulfotransferase 2A1 (SULT2A1) using HepaRG (AID 2283531)
In short: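 Gene-expression endpoint in a human liver cell line: SULT2A1 mRNA change after 48 h chemical treatment, curves fitted in both directions relative to 0.5% DMSO vehicle. Concentrations spanned eight half-log steps from 100 uM.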

[16] = read-out: Transforming Growth Factor (TGFA), TGFA (gene 7039); test: LTEA_HepaRG_TGFA: Life Technologies and Expression Analysis (LTEA) Assay for Transforming Growth Factor (TGFA) using HepaRG (AID 2283532)
In short: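 Gene expression of TGFA was quantified by qRT-PCR after human HepaRG cells were treated for 48 h with test chemicals (eight concentrations, highest 100 uM, 0.5% DMSO). Activity in either direction was fitted relative to DMSO.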

[17] = read-out: Transforming Growth Factor (TGFB1), TGFB1 (gene 7040); test: LTEA_HepaRG_TGFB1: Life Technologies and Expression Analysis (LTEA) Assay for Transforming Growth Factor (TGFB1) Transporter using HepaRG (AID 2283533)
In short: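 Eight-point concentration-response (max 100 uM, half-log) in HepaRG under serum-free induction conditions, 48 h. TGFB1 mRNA by qRT-PCR, housekeeping-normalized.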

[18] = read-out: Nuclear factor NF-kappa-B p105 subunit (Homo sapiens) (UniProt P19838); test: LTEA_HepaRG_NFKB1: Life Technologies and Expression Analysis (LTEA) Assay for Nuclear Factor Kappa B Subunit 1 (NFKB1) using HepaRG (AID 2283521);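 further: differentiated human HepaRG liver cells in serum-free induction medium; TaqMan qRT-PCR transcript normalised to ACTB GAPDH and POLR2A housekeeping genes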
In short: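 HepaRG, 48 h exposure; 8-pt half-log series from 100 uM in 0.5% DMSO; duplicates. Readout: NFKB1 mRNA by qRT-PCR (Fluidigm arrays), housekeeping-normalized. Gain/loss fit vs DMSO baseline.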

Measured: AC50

Chain of Signal transducer and activator of transcription 3 (Homo sapiens) (P40763 whole entry, looked up): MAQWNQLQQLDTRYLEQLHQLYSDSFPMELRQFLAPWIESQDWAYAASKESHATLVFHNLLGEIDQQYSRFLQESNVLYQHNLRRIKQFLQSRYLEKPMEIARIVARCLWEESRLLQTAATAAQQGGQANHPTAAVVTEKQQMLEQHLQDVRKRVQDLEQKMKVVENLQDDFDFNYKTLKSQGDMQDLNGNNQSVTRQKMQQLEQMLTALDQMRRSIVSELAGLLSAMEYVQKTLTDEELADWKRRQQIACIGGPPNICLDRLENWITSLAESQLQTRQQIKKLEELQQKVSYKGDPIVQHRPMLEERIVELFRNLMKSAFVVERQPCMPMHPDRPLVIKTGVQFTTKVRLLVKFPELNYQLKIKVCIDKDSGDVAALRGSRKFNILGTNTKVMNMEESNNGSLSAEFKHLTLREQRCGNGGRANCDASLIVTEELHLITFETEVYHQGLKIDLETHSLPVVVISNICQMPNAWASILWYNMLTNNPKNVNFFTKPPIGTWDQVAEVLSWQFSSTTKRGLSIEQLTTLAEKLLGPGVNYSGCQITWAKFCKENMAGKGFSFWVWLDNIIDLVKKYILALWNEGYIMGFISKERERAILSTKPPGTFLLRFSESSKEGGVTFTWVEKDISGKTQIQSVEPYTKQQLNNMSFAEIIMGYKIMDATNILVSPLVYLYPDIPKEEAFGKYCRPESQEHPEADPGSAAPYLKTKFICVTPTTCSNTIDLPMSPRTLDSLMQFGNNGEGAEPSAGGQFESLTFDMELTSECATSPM
Chain of Nuclear factor erythroid 2-related factor 2 (Homo sapiens) (Q16236 whole entry, looked up): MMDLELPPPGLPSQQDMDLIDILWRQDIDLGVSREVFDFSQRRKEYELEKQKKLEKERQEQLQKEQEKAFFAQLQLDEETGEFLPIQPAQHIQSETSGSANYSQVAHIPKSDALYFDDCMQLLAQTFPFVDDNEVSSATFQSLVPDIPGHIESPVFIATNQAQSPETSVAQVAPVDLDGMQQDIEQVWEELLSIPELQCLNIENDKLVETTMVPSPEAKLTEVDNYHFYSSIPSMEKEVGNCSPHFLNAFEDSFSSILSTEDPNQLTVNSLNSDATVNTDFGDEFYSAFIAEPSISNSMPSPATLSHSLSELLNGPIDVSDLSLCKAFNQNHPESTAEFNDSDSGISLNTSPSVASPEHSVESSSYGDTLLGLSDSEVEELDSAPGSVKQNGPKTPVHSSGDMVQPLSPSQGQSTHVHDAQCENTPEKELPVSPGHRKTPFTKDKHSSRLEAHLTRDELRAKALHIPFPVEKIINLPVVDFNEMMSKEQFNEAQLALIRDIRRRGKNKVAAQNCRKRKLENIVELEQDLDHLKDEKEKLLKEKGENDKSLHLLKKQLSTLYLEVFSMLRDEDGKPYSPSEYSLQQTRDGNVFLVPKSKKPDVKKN
Chain of Nuclear factor NF-kappa-B p105 subunit (Homo sapiens) (P19838 whole entry, looked up): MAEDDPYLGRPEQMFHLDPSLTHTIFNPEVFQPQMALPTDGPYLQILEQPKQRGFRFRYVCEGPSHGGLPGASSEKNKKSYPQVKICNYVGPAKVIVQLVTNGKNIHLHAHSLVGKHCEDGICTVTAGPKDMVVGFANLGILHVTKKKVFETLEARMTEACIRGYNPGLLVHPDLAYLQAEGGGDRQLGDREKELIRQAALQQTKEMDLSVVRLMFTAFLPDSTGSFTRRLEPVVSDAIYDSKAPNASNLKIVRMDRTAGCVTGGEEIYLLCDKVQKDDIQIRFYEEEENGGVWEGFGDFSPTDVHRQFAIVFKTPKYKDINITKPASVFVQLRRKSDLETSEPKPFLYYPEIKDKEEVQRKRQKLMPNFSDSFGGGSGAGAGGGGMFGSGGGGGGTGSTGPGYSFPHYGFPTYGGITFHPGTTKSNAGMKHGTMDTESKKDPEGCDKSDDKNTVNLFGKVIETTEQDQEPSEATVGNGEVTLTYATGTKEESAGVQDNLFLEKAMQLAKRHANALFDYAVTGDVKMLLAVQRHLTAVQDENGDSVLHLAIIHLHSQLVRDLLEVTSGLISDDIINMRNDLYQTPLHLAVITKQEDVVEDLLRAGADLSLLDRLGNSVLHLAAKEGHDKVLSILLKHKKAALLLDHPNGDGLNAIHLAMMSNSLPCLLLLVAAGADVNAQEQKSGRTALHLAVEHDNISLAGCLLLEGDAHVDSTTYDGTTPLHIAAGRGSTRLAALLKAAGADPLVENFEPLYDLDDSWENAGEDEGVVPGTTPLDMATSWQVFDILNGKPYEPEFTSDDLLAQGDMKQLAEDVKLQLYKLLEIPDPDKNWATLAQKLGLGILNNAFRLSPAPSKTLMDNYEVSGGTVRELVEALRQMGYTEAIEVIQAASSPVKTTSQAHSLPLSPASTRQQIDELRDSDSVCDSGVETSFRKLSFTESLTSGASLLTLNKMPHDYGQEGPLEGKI

CCCSP(=O)(OCC)SCCC
active: [8] 10.2 µM
not listed: [18]
inactive: all other assays above

CNC(=O)ON=C(C)SC
not listed: [9]
inactive: all other assays above

CSc1nnc(C(C)(C)C)c(=O)n1N
not listed: [16]
inactive: all other assays above

CCCCOC(=O)c1ccccc1C(=O)O
inactive: all assays above

CCOP(=S)(OCC)SCCSCC
not listed: [13] | [16]
inactive: all other assays above

COc1cc(OC)nc(Sc2cccc(Cl)c2C(=O)O)n1
not listed: [9]
inactive: all other assays above

CN(C)C(=O)Nc1cccc(C(F)(F)F)c1
active: [4] 82.7 µM | [11] 50 µM | [14] 50 µM
not listed: [16]
inactive: all other assays above
